Compound activity (PubChem BioAssay)
SSB-PriA inh: K. pneumoniae PriA-SSBct interaction inhibition; AlphaScreen SSBct-PriA binding, biotinylated peptide; inhibition, % at 33 µM; 430,000 tested, 0.6% active; in the data active = inhibition mostly above about 37%, no sharp cut-off; inactive = mostly below about 20%;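 note: plate controls were negative control peptide for no effect and reference peptide for full effect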
SARS 3CLpro inh: SARS-CoV 3CLpro protease inhibition; P0C6X7; recombinant SARS-CoV 3CLpro, quenched FRET peptide cleavage; inhibition, % at 6 µM; 290,000 tested, 0.14% active; AID 1706; in the data active = inhibition above about 12%
Mtb hypoxia rep: Mtb hypoxia fluorescent reporter inhibition. M. tuberculosis hypoxia-regulated fluorescent reporter, fluorescence. fluorescence inhibition, % (concentration not given with the values). 300,000 tested, 0.1% active. AID 1159583; in the data active = fluorescence inhibition mostly above about 23%, no sharp cut-off; inactive = mostly below about 17%
CCHF vOTU inh: blocks the CCHF virus ovarian tumor domain protease; CCHFV vOTU protease, Pep-AMC fluorescence; AID 651958; 370,000 tested, 0.55% active; inhibition, % at 11.5 µM; in the data active = inhibition above about 30%; note: 0% = vehicle wells with enzyme and 100% = no enzyme wells
VHR inh abs: inhibitors of human VHR1 phosphatase (DUSP3) | AID 1654 | recombinant VHR phosphatase, pNPP absorbance | inhibition, % at 13.3 µM | 290,000 tested, 0.52% active | P51452; in the data active = inhibition above about 50%
Target sequence (P51452 whole entry, looked up): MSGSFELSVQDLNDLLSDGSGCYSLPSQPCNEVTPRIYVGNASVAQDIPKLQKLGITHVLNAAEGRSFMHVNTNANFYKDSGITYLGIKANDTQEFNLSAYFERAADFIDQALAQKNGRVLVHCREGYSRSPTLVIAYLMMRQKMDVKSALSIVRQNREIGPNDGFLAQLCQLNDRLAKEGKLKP
* marks the source's active call; other numbers are inactive results; . = not tested or not shown; + = active, no number; ! = not confirmed by another sample. Only some compounds are listed: those with a hit (about 1.3% of all), similar ones and a draw of the others.

SMILES	SSB-PriA inh	SARS 3CLpro inh	Mtb hypoxia rep	CCHF vOTU inh	VHR inh abs
CC(=O)N1N=C(c2cccc(NS(C)(=O)=O)c2)C[C@H]1c1cn(-c2ccccc2)nc1-c1ccccc1	5.0	.	.	.	.
CCOC(=O)Cc1csc(NC(=O)CSc2nnc(-c3ccc(NS(=O)(=O)CC)cc3)o2)n1	-5.1	0.0	13.8	11.3	.
Cc1nn(C)c(C)c1CCC(=O)N1CCCC(C(=O)c2cccc(OC(C)C)c2)C1 (stereo not given)	-1.6	-6.0	-2.2	9.5	51.3*
COc1ccc(-c2cc(CNC(=O)c3cnccn3)no2)cc1OC	-10.0	.	.	.	.
Cc1ccc(-c2csc(NC(=O)CSc3nc4ccccc4c(=O)n3CCCN(C)C)n2)cc1	54.8*	3.3	.	-2.6	-6.4
CN(C)CCNC(=O)c1ccc(CS(=O)(=O)c2c(Cl)cccc2Cl)o1	0.5	0.3	.	-2.0	21.1
COc1ccc2c(c1)c(/C=N/Nc1nc3ccccc3[nH]1)c(C)n2C	+	-9.8	.	8.9	2.6
CCCCn1c(N)c(Sc2ccccc2[N+](=O)[O-])c(=O)[nH]c1=O	-15.5	-7.1	-7.5	5.2	51.1*
Cc1cc2cc(CNC(=S)Nc3ccc(OC(F)(F)F)cc3)ccc2[nH]1	57.8*	3.8	7.2	15.9	-7.3
O=C(CSc1cccc2cccnc12)N1CCc2ccccc2C1	91.3*	.	.	.	.
COc1cc2c(cc1OC)[C@]13CCN4CC5=CCO[C@H]6CC(=O)N2[C@@H]1[C@@H]6[C@@H]5C[C@@H]43	-13.1	.	.	.	.
Nc1nc2c(c(NC(=O)Nc3cccc(Cl)c3)n1)CCCC2	-8.0	.	.	.	.
O=C(COc1coc(CN2CCN(c3ccc(F)cc3)CC2)cc1=O)Nc1ccccc1	-5.3	.	-2.2	-3.7	.
c1ccc(C2=Nc3c(ccc4ccccc34)C(c3ccncc3)=NN2)cc1	46.9*	5.0	-2.8	-13.8	2.0
Cc1ccc(NC(=O)NCC(C(C)C)N(C)C)cc1 (stereo not given)	-6.0	.	.	.	.
CCn1c(CNC(=O)c2cccc(C)c2)nnc1SCC(=O)NC1=NCCS1	-2.4	-1.2	3.2	5.1	52.0*
CCOC(=O)N1CCN(C(=O)CSc2nc(-c3cccc(C)c3)ns2)CC1	-6.0	-4.1	44.1*	-15.5	35.7
O=C1CCCC(=O)N1CCS(=O)(=O)NCC(O)Cc1ccccc1 (stereo not given)	-9.0	.	.	.	.
CN(C)CCNC(=O)C(=O)Nc1ccccc1F	-15.0	.	.	.	.
COc1ccc(CNC(=O)c2cc(-c3ccncc3)nc3c(C)cc(C)cc23)cc1OC	-9.8	-0.3	-8.8	1.0	57.4*
CCn1cc(NC(=O)N2CCN(c3ccccc3F)CC2)c2ccccc21	5.0	.	.	.	.
Cn1c(N)c(C(=O)COC(=O)c2ccco2)c(=O)n(C)c1=O	20.0	3.6	-0.7	-0.3	57.1*
CC(=O)c1ccc(OCc2cc(C(=O)N3CCC[C@H]3CO)no2)cc1	-12.1	3.4	5.4	-7.2	59.8*
Cc1ccc(N2C(=O)[C@@H]3[C@H](C2=O)[C@H]2C=C(C(=O)c4ccccc4)C=CN2[C@@H]3C(=O)c2ccc(Cl)cc2)cc1	15.2	2.1	8.8	1.5	2.3
COc1ccc(C(=O)N2CCN(c3cc(C(F)(F)F)nc(C)n3)CC2)c(C)c1	-9.0	.	.	.	.
SMILES	SSB-PriA inh	SARS 3CLpro inh	Mtb hypoxia rep	CCHF vOTU inh	VHR inh abs
COCCCNC(=O)c1cccc(S(=O)(=O)N2CC3(C)CC2CC(C)(C)C3)c1 (stereo not given)	-4.8	.	.	1.9	.
O=C1C=C(NCCc2cc(Br)c(O)c(Br)c2)C(=O)c2ncccc21	60.8	.	.	108.1*	.
O=C(c1cc(S(=O)(=O)N2CCOCC2)c(Cl)cc1Cl)N1CCN(S(=O)(=O)c2cccc(F)c2)CC1	-9.5	.	-0.9	4.5	.
CC(C)(C)C1CCc2c(sc3nc(CCC(=O)NC4CCCC4)[nH]c(=O)c23)C1 (stereo not given)	-2.0	.	.	.	.
COc1ccc(CC2(CO)CCN(C(C)COc3ccccc3)CC2)cc1 (stereo not given)	-5.1	-0.9	9.1	13.8	12.9
O=C(c1ccco1)N1CCN(C(=O)C2CC(c3ccc(Cl)cc3)=NO2)CC1 (stereo not given)	-23.9	0.4	.	-0.8	58.9*
O=c1[nH]c(=S)[nH]c(O)c1N=Nc1ccccc1Cl	3.0	.	.	.	.
CCCN(CC(=O)Nc1ccccc1C)C(=O)C1CCN(S(=O)(=O)c2ccc(C)c(C)c2)CC1	.	.	.	5.7	.
Oc1cc(-c2ccncc2)cc2cccnc12	55.4*	.	7.1	17.6	.
COc1ccc(NC(=S)Nc2ccc3nc(C)c(C)nc3c2)cc1	0.2	-9.0	7.0	-3.0	21.9
CCOC(=O)CNC(=O)CSc1nc(CC)cc(=O)[nH]1	-13.0	.	.	.	.
CC(C)C(=O)NNC(=O)c1ccccn1	-12.5	1.0	6.3	2.8	8.4
CCN1CCCc2cc(CCNC(=O)c3ccc4c(c3)OCO4)ccc21	65.0*	.	.	.	.
CN(c1ccccc1)S(=O)(=O)c1ccc(C(=O)Nc2nnc(-c3cccc(S(C)(=O)=O)c3)o2)cc1	-8.0	.	.	.	.
Cc1cc2oc(=O)cc(CN3CCOCC3)c2cc1Cl	-9.5	-3.3	0.5	7.8	54.2*
COc1cccc(C(=O)NCCNc2ccc(Nc3ccccn3)nn2)c1OC	1.0	.	.	.	.
COc1ccc(C=NNc2cc(N3CCCC3)nc(N3CCCC3)n2)cc1	48.8*	.	-24.8	.	.
CC(=O)c1c(C)[nH]c(C(=O)OCc2ccccc2)c1C	1.8	-0.2	5.2	-5.0	-8.5
COc1ccc(C(=O)C(C#N)=NNc2cccc([N+](=O)[O-])c2)cc1	-1.4	.	13.5	.	.
Clc1ccc(-c2cnnc(-c3ccccn3)n2)cc1	58.4*	.	-4.1	1.4	.
CCc1ccc(S(=O)(=O)/N=C2/C=C(Sc3ncn[nH]3)C(=O)c3ccccc32)cc1	.	6.8	.	.	55.1*
Nc1ccc(SCc2nc3cccc4c3n2CCC4)cc1	44.3*	1.9	.	-8.6	32.2
COc1cnc(-c2ccccn2)nc1N(C)c1ccccc1	97.9*	2.1	.	8.4	8.8
CCS(=O)(=O)c1ccc(-c2ccc(NC(=O)COc3ccc(Cl)cc3)cc2)nn1	-12.0	.	.	.	.
Cc1cc(N=Nc2ccccc2C)ccc1N	81.1*	.	3.2	10.0	.
SMILES	SSB-PriA inh	SARS 3CLpro inh	Mtb hypoxia rep	CCHF vOTU inh	VHR inh abs
CCOc1ccc(Nc2ccc([N+](=O)[O-])c3nonc23)cc1	77.5*	2.1	16.5	9.5	4.4
COc1ccc(Br)cc1/C=C/c1ccc2cccc(O)c2n1	-6.8	-0.1	-8.5	18.8	56.9*
Nc1cccc(CCc2ccncc2)c1	3.0	1.1	4.1	5.0	58.2*
O=C(CCS(=O)(=O)c1ccc(Br)cc1)N1CCN(c2ccc(F)cc2)CC1	8.6	-2.3	-10.8	26.1	50.4*
COc1ccccc1C(=O)NCCC(=O)N(Cc1ccco1)Cc1cccs1	13.1	3.9	0.5	-5.4	2.3
COCc1ccc(O)c2ncccc12	94.1*	-3.7	-11.5	-3.7	8.3
CCC(=Nc1ccccc1O)C1=C(O)CC(c2ccccc2)CC1=O (stereo not given)	7.2	2.2	70.4*	6.9	-8.5
O=S(=O)(O)c1cccc(N=Nc2c(O)ccc3ccccc23)c1	31.5	4.3	35.8*	9.1	8.7
Nc1ccccc1Nc1ccncc1[N+](=O)[O-]	-11.0	0.6	-2.5	-5.5	-11.7
Fc1cc(-c2ncccn2)c2ncccc2c1	29.6	.	.	.	.
